According to PubChem BioAssay (NCI):
This is part of a sample that, as a whole, favours compounds with a hit. Of some 79,000 tested, about 15% had one in any assay. Cut-off read from the data, not from the text of the source: active = growth inhibition above about 70%; inactive = the rest.

Columns and labels:
[1] = NCI Yeast Anticancer Drug Screen. Data for the rad50 strain (AID 155);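 note: 0% = growth of vehicle-only cultures of the same strain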; details: S. cerevisiae rad50 strain growth inhibition; at 50.0 µM; stronger effect = higher value
How it was run: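 Cells are treated with compound, grown, and their growth is then scored against vehicle-only cultures of the same repair-deficient yeast strain.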

[2] = NCI Yeast Anticancer Drug Screen. Data for the mec2-1 strain (AID 157); details: S. cerevisiae mec2-1 strain, at 50.0 µM, stronger effect = higher value
How it was run: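 Strain: mec2-1 (DNA repair/cell cycle alteration). Compound exposure, then growth measured; inhibition expressed relative to vehicle.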

[3] = NCI Yeast Anticancer Drug Screen. Data for the sgs1 mgt1 strain (AID 161);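 note: 0% = growth of cultures given vehicle only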; details: S. cerevisiae sgs1 mgt1 strain, at 50.0 µM, stronger effect = higher value
How it was run: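 Inhibition of yeast growth, normalised to vehicle-treated controls, is reported for a strain bearing genetic alterations in DNA damage repair.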

[4] = NCI Yeast Anticancer Drug Screen. Data for the cln2 rad14 strain (AID 165);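 note: 0% = growth equal to vehicle treated cultures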; details: S. cerevisiae cln2 rad14 strain, at 50.0 µM, stronger effect = higher value
How it was run: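 Compounds are applied to the cln2 rad14 yeast strain, and growth is then compared with that of vehicle-treated cultures to give inhibition.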

[5] = NCI Yeast Anticancer Drug Screen. Data for the bub3 strain (AID 167); details: S. cerevisiae bub3 mutant strain, at 50.0 µM, stronger effect = higher value
How it was run: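 Part of a panel of yeast mutants defective in DNA damage repair or cell cycle regulation. Each strain is grown with compound, and inhibition is calculated relative to solvent-treated cultures.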

[6] = NCI Yeast Anticancer Drug Screen. Data for the mlh1 rad18 strain (AID 175); details: S. cerevisiae mlh1 rad18 strain growth inhibition; at 50.0 µM; stronger effect = higher value
How it was run: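 Read-out is yeast growth inhibition, calculated against vehicle-only controls. The compound was applied to a strain engineered with DNA damage repair alterations.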

Measured: growth inhibition

Fc1ccc(Cl)c2cccnc12
inactive: [1] 2.75% | [2] 9.85% | [3] -6% | [4] -33.7% | [5] 3.95% | [6] 8.1%

CCn1c(C)[n+](CCCOS(=O)(=O)[O-])c2ccccc21
inactive: [1] 2.6% | [2] -19.1% | [3] -14.4% | [4] 4.1% | [5] 4.6% | [6] -6.05%

Nc1nc(N)nc(CC(=O)O)n1
inactive: [1] -16.5% | [2] -22.7% | [3] -57% | [4] -60.2% | [5] -14.7% | [6] -36.7%

CCCCCCCCCCCCCCCCCCC1=C(O)C(=O)C=C(OC)C1=O
inactive: [1] 18.2% | [2] -6.5% | [3] -3.05% | [4] -2.4% | [5] 4.4% | [6] 8.75%

CC(=O)Oc1cc(C(C)C)ccc1C
inactive: [1] 26.7% | [2] -3.75% | [3] 18.1% | [4] -1.4% | [5] 0% | [6] 15.4%

CC1(C)CCCC/C1=N\O
inactive: [1] 5.5% | [2] 24.2% | [3] 3.8% | [4] 24.4% | [5] 23.2% | [6] 3.3%

O=C(O)CCCCCCc1ccc2ccccc2n1
inactive: [1] 16.8% | [2] 13.8% | [3] 16.5% | [4] 10% | [5] 7.05% | [6] -3.55%

CCNC(=O)NCCN1CCOCC1
inactive: [1] -3.55% | [2] -8% | [3] -3.1% | [4] -75% | [5] 7.05% | [6] -2%

c1ccc2c(c1)ncc1cc3c(cc12)[nH]c1ccccc13
inactive: [1] 40.9% | [2] 7.5% | [3] 16.6% | [4] -11.1% | [5] -10.4% | [6] 26.6%

Nc1nc(SCc2ccccc2)c2ncn(C3CC(O)C(CO)O3)c2n1 (configuration not stated)
inactive: [1] 0.05% | [2] -1.2% | [3] 3.1% | [4] -99.5% | [5] -1.45% | [6] -6.15%

CCCCC1(CC)COC2(CCCCC2)OC1
inactive: [1] 17.1% | [2] 37% | [3] 13.3% | [4] -22.2% | [5] 6.85% | [6] 6.95%

COc1cc(OC)c(C(=O)/C=C/c2ccccc2)c(O)c1OC
inactive: [1] 24.8% | [2] -7.8% | [3] 20.9% | [4] -45.2% | [5] -15.1% | [6] 30.6%

CC1(C)CCC23CCC4(C)C(CCC5C6(C)CCC(=O)C(C)(C)C6CCC54C)C2C1OC3 (configuration not stated)
inactive: [1] -27.4% | [2] -4.15% | [3] -4.05% | [4] 20.9% | [5] -0.7% | [6] -5.1%

O=C(NCCc1ccccc1)c1c(O)c2ccccc2[nH]c1=O
inactive: [1] 5.85% | [2] 11.9% | [3] 23.7% | [4] 18.2% | [5] 14.1% | [6] 10%

COc1ccc(OC)c2nc3c(C(=O)NCCN(C)C)cccc3nc12
inactive: [1] -15.7% | [2] -25.5% | [3] -55.7% | [4] -35.2% | [5] -31.4% | [6] -68.1%

O=C(NC1CCCCC1)N(C1CCCCC1)C1CCCCC1
inactive: [1] 7.65% | [2] 9.95% | [3] -2.05% | [4] 2.85% | [5] 23.9% | [6] 1.85%

Cc1ccc(NCC(=O)N2CC(=O)Nc3ccccc32)cc1
inactive: [1] -28.6% | [2] -21% | [3] -35.2% | [4] -4.45% | [5] -23.2% | [6] -15.8%

COc1cc2c3c(c1OC)-c1cc4c(cc1CC3(C#N)N(C(=O)c1ccccc1)CC2)OCO4 (configuration not stated)
inactive: [1] 3.5% | [2] 8.05% | [3] -29.2% | [4] -5.35% | [5] 15.1% | [6] 26.1%

N#CC(NNC(=O)Cc1ccccc1)c1c(O)ccc2ccccc12 (configuration not stated)
inactive: [1] 7.45% | [2] -4.9% | [3] 4.5% | [4] -18.2% | [5] -3.15% | [6] -7.25%

CN(C)c1noc2c1c(=O)n(C)c(=O)n2C
inactive: [1] -27.8% | [2] -9.95% | [3] -11.6% | [4] -12.1% | [5] 2.6% | [6] 14.8%

O=C(c1ccccc1)N1C(=S)N=C(Nc2ccccc2)C1=Nc1ccccc1
inactive: [1] -15.8% | [2] -27.1% | [3] -9.8% | [4] -30.3% | [5] -20.9% | [6] -35.9%

CC[Si](C)(C)COC(N)=O
inactive: [1] -23.2% | [2] 8.1% | [3] -12.4% | [4] -1.55% | [5] -4.15% | [6] -37%

Cc1ccc(S(=O)(=O)OC(c2ccccc2)c2ccccc2)cc1
inactive: [1] -7.05% | [2] -10.9% | [3] -0.4% | [4] -17.4% | [5] 0% | [6] -28.8%

O=C1CCSC(=S)N1c1ccc(F)cc1F
inactive: [1] 18% | [2] 4.65% | [3] 18.4% | [4] 28.9% | [5] 4.7% | [6] -1.15%

O=C1c2ccccc2C(=O)c2c1ccc1c2N=C(c2ccc(F)cc2)CC(c2ccc(Cl)c(Cl)c2)N1 (configuration not stated)
inactive: [1] 58% | [2] 20.1% | [3] 5% | [4] -14.7% | [5] 7.65% | [6] 43.6%

COc1ccc(C(=O)O[C@H]2[C@@H]3C=CO[C@@H](OC4OC(CO)C(O)C(O)C4O)[C@@H]3[C@@]3(CO)O[C@@H]23)cc1O (some centres not stated)
inactive: [1] 31.9% | [2] 23.9% | [3] -3.4% | [4] 11.7% | [5] 34.3% | [6] 38.6%

CC(=O)OCCSc1ccc(Cl)cc1
inactive: [1] -2.4% | [2] 9.8% | [3] 6.6% | [4] -33.2% | [5] -23.3% | [6] -7.65%

OC1CSCCCSCC(O)CSCCCSC1 (configuration not stated)
inactive: [1] 1.7% | [2] 10.9% | [3] 3.4% | [4] -2.5% | [5] 0.2% | [6] 8%

CC(=O)Nc1c(Cl)cc2c(c1Cl)Cc1cc(N(C)C)ccc1-2
inactive: [1] -13.6% | [2] -0.35% | [3] 0.5% | [4] 6.25% | [5] 1.75% | [6] -9.25%

C=C(C)C1CC=C(C)[C@](O)(C2(O)C[C@H](C(=C)C)CC=C2C)C1 (some centres not stated)
inactive: [1] -0.55% | [2] 6.95% | [3] 26.1% | [4] 23.9% | [5] 6.6% | [6] 9.65%

CC(OP(=O)(O)O)C(N)C(=O)O (configuration not stated)
inactive: [1] 0.4% | [2] -34% | [3] -44.9% | [4] -39.1% | [5] -19.9% | [6] -5.2%

O=C(Nc1ccc2c(c1)Cc1ccccc1-2)C(Cl)Cl
inactive: [1] 20.4% | [2] 1.95% | [3] 10.6% | [4] -7.85% | [5] 42.5% | [6] 14%

O=C(OC1COC(n2c(=O)oc3cc(Br)c(Cl)cc32)C(OC(=O)c2ccccc2)C1OC(=O)c1ccccc1)c1ccccc1 (configuration not stated)
inactive: [1] 4.55% | [2] -2.25% | [3] -8.15% | [4] -3.05% | [5] 4.85% | [6] 14.4%

Nc1ccccc1OCC(=O)Nc1c(N)ncnc1N
inactive: [1] 0.4% | [2] -6.35% | [3] 6.85% | [4] 2.95% | [5] 5.9% | [6] -3.8%

CCCOC(=O)CCCCC(=O)OCCC
inactive: [1] 11.6% | [2] 17.9% | [3] -8.65% | [4] -4% | [5] 0.85% | [6] 11.9%

CSCCC(NC(C)=O)C(C)=O (configuration not stated)
inactive: [1] 5.75% | [2] -9.35% | [3] -3.55% | [4] -21.3% | [5] -7.15% | [6] 7.9%

Cn1cnc2cc([N+](=O)[O-])ccc21
inactive: [1] -9.6% | [2] -7.95% | [3] -32.2% | [4] -24.6% | [5] -9.6% | [6] 8.8%

COC(=O)/C=C/c1cccc([N+](=O)[O-])c1
inactive: [1] -3.55% | [2] -2.25% | [3] 20.7% | [4] -48.8% | [5] -0.7% | [6] -18.3%

COC(=O)C(Cc1nc2ccccc2[nH]c1=O)C(=O)C(=O)Nc1ccc(OC)cc1[N+](=O)[O-] (configuration not stated)
inactive: [1] -14.4% | [2] -9.5% | [3] 14.3% | [4] -77.2% | [5] -1.4% | [6] 5.5%

NNC(=O)CC(=O)Nc1ccc(S(=O)(=O)c2ccc(NC(=O)CC(=O)NN)cc2)cc1
inactive: [1] 16.6% | [2] 12.7% | [3] 18.6% | [4] 30.1% | [5] 25.4% | [6] -1%

COC(=O)C(=O)[C@@H](O)[C@H](O)[C@@H](O)CO
inactive: [1] 29.8% | [2] 23.7% | [3] 25% | [4] 13.1% | [5] 25.7% | [6] 23.6%

CC(SCCNC(N)=O)C(N)=O (configuration not stated)
inactive: [1] -16.1% | [2] -7.8% | [3] -6.6% | [4] -28.4% | [5] 7.25% | [6] -14.4%
